From PubChem BioAssay (NCATS)
Inconclusive results are not listed. The source made the active and inactive calls. Unless noted, calls come from the whole dose curve.

Experiments:
[1] = biological target: Estrogen receptor (Homo sapiens) (UniProt P03372); assay: qHTS assay for small molecule antagonists of estrogen receptor alpha signaling (AID 588513; active = well fitted curve in the direction sought with a large enough effect in the signal ratio, with a control signal flat, not every such curve was filed as active; the % refers to the signal ratio; note: % is set by controls: 0 for no effect and ±100 for the full control effect)
Chain of Estrogen receptor (Homo sapiens) (P03372 whole entry, looked up): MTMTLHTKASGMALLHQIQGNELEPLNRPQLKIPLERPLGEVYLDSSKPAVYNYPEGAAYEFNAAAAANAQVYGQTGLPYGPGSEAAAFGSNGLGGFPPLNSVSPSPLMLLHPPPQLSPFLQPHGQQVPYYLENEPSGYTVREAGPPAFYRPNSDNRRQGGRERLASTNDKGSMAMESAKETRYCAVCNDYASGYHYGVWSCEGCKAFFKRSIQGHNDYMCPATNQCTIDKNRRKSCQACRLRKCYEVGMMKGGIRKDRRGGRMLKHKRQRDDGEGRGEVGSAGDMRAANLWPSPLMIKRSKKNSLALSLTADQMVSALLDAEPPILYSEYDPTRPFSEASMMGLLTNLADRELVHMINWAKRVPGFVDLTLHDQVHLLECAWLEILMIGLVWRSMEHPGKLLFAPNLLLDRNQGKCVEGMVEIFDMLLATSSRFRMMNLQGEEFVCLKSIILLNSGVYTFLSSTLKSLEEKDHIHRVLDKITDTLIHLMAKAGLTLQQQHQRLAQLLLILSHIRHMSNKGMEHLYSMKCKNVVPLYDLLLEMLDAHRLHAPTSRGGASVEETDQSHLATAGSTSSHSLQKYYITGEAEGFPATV
How it was run: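 ER-alpha-UAS-bla GripTite HEK 293 cells in 2% charcoal/dextran-treated FBS medium; compounds titrated (1:2, duplicate), then stimulated with 0.5 nM 17-beta-estradiol for 18 h at 37C. CCF4 beta-lactamase fluorescence; Hill-fit IC50 and efficacy.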

[2] = biological target: Peroxisome proliferator-activated receptor delta (Homo sapiens) (UniProt Q03181); assay: qHTS assay for small molecule agonists of peroxisome proliferator-activated receptor delta signaling (AID 588534);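 note: 0% = DMSO basal wells and 100% = positive control agonist at 10 µM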
Chain of Peroxisome proliferator-activated receptor delta (Homo sapiens) (Q03181 whole entry, looked up): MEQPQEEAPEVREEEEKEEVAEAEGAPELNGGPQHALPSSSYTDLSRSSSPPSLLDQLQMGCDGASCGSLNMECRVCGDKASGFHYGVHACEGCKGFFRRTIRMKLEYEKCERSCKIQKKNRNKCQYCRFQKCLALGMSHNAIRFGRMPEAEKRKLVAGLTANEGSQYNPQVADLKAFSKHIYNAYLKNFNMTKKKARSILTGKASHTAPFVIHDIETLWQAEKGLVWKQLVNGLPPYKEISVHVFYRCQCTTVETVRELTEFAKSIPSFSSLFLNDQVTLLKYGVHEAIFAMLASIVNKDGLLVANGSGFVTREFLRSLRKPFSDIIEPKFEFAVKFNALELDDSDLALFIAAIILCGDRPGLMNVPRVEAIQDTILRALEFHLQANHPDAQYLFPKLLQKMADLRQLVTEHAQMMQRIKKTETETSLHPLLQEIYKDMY
How it was run: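 Fluorescence from CCF4 substrate cleavage by beta-lactamase reporter, read 2 hrs at RT, measured agonist activity. Compounds were tested with 18 hrs exposure at 37 C. Concentration-response data fitted to Hill equation.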

[3] = biological target: Peroxisome proliferator-activated receptor gamma (Homo sapiens) (UniProt P37231); assay: qHTS assay for small molecule agonists of peroxisome proliferator-activated receptor gamma signaling (AID 588536; active = well fitted curve in the direction sought with a large enough effect in the signal ratio, with a control signal flat, not every such curve was filed as active; the % refers to the signal ratio;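 note: 0% = DMSO basal wells and 100% = rosiglitazone at 2 µM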)
Chain of Peroxisome proliferator-activated receptor gamma (Homo sapiens) (P37231 whole entry, looked up): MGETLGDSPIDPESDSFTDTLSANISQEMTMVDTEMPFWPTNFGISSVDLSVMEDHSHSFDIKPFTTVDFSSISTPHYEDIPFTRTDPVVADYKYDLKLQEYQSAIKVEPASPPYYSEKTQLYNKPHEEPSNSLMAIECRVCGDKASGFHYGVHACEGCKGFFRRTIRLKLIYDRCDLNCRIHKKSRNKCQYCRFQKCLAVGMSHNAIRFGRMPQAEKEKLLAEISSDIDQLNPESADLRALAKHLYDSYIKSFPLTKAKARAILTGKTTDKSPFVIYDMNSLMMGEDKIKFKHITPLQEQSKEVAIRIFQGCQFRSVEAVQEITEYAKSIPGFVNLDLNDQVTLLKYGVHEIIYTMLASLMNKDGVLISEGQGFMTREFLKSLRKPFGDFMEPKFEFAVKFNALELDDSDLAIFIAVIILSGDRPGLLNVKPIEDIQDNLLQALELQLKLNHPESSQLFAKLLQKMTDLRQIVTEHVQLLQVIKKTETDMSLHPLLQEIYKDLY
How it was run: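 PPAR-gamma-UAS-bla HEK293 cells in medium with 1% charcoal/dextran-treated FBS were exposed to compounds for 16 h at 37 C. Beta-lactamase activity was read with CCF4 substrate (405 nm excitation, 460/530 nm emission).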

[4] = biological target: Vitamin D3 receptor (Homo sapiens) (UniProt P11473); assay: qHTS assay for small molecule antagonists of vitamin D receptor signaling (AID 588541);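 note: receptor activated by calcitriol during compound treatment; series mostly up to about 77 µM; % is set by controls: 0 for no effect and ±100 for the full control effect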
Chain of Vitamin D3 receptor (Homo sapiens) (P11473 whole entry, looked up): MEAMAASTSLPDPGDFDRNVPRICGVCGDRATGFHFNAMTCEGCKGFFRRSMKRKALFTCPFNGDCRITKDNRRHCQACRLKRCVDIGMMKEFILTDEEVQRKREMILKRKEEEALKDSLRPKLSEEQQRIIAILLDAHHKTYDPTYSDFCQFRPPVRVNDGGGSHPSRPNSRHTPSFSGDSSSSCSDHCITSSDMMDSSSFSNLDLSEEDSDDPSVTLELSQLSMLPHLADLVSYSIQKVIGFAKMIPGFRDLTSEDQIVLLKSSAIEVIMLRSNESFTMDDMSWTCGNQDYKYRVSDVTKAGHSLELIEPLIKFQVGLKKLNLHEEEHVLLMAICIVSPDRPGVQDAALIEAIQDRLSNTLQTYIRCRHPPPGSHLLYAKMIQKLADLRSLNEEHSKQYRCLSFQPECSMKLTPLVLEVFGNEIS
How it was run: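 VDR-UAS-bla HEK293T cells (2000/well, 2% charcoal-stripped FBS) were treated with titrated compounds plus 1-alpha,25-dihydroxyvitamin D3 (50 nM or 3 nM final) for 16 h at 37 C. CCF4 beta-lactamase fluorescence was read; Hill fits gave IC50.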

[5] = biological target: Vitamin D3 receptor (Homo sapiens) (UniProt P11473); assay: qHTS assay for small molecule agonists of vitamin D receptor signaling (AID 588543);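 note: 0% = DMSO basal and 100% = reference agonist control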
How it was run: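 VDR-UAS-bla HEK293T cells, 2000/well, 2% charcoal-stripped FBS; compound titration 16 h at 37 C; CCF4 beta-lactamase ratio read. Normalized to 50 nM 1-alpha,25-dihydroxyvitamin D3 (100%) and DMSO; Hill fit gives EC50, efficacy.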

[6] = qHTS assay for small molecule agonists of retinoid X receptor alpha signaling (AID 588544); conditions: HEK293T RXRa-UAS-bla, beta-lactamase reporter, 18 h; 530 nm emission; note: potency is the fitted concentration of half-maximal effect;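 for activation: 0% = DMSO basal wells and 100% = reference agonist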
[7] = biological target: Retinoic acid receptor RXR-alpha (Homo sapiens) (UniProt P19793); assay: as above
Chain of Retinoic acid receptor RXR-alpha (Homo sapiens) (P19793 whole entry, looked up): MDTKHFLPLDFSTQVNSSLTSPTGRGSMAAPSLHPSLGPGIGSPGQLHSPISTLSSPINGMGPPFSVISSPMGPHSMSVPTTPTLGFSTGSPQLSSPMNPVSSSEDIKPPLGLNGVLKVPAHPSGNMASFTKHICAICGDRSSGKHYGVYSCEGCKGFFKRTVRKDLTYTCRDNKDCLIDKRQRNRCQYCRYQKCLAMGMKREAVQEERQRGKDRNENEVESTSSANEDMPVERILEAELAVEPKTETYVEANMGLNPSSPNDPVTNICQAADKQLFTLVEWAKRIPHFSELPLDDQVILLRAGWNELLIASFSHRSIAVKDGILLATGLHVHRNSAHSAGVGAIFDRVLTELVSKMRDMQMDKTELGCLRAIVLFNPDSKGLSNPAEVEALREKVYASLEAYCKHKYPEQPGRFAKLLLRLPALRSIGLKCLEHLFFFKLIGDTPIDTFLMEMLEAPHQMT

[8] = biological target: Thyroid hormone receptor beta (Homo sapiens) (UniProt P10828); assay: qHTS assay for small molecule agonists of thyroid hormone receptor beta signaling (AID 588545);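 note: 0% = DMSO only and 100% = 10 nM T3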
Chain of Thyroid hormone receptor beta (Homo sapiens) (P10828 whole entry, looked up): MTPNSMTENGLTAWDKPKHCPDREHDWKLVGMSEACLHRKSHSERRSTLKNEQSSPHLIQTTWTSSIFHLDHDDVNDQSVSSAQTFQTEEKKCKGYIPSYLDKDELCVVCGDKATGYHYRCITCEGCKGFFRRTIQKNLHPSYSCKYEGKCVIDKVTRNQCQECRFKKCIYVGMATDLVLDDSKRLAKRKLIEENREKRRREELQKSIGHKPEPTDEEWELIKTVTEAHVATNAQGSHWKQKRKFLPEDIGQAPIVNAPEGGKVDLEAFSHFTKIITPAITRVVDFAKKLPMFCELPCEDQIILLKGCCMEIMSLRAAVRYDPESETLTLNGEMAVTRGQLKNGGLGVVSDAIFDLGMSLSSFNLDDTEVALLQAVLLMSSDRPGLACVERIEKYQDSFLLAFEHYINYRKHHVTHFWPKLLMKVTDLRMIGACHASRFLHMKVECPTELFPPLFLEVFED
How it was run: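 Compounds were tested as agonists in TR-UAS-bla-GripTite HEK 293 cells. After 18 hrs at 37 C, CCF4 substrate was added and fluorescence read after 2 hrs at room temperature.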

[9] = qHTS assay for small molecule antagonists of retinoid X receptor alpha signaling (AID 588546; active = well fitted inhibition curve with a large enough effect in the signal ratio, with a control signal flat, not every such curve was filed as active; the % refers to the signal ratio;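 note: cells stimulated with 9-cis-retinoic acid as agonist; % is set by controls: 0 for no effect and ±100 for the full control effect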); conditions: HEK293T RXRa-UAS-bla, beta-lactamase ratio, antagonist mode; measured here: W530 green channel, cytotoxicity proxy
How it was run: (§1)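 Beta-lactamase reporter inhibition, read as CCF4 fluorescence ratio (ex 405, em 460/530 nm) after 2 h at RT. HEK293T UAS-bla cells, 2500/well, were stimulated with 9-cis-RA at 500 or 100 nM final alongside test compound for 18 h at 37 C.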

[10] = biological target: Retinoic acid receptor RXR-alpha (Homo sapiens) (UniProt P19793); assay: as above; conditions: HEK293T RXRa-UAS-bla, beta-lactamase ratio, antagonist mode
How it was run: as §1

[11] = qHTS assay for small molecule activators of the p53 signaling pathway (AID 651743; active = well fitted activation curve with a large enough effect in the signal ratio, not every such curve was filed as active; the % refers to the signal ratio; note: series mostly up to about 92 µM; % of control where 0% means no effect); conditions: HCT-116 p53RE-bla, beta-lactamase FRET ratio, 16 h; activation: stronger effect = higher value
How it was run: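 Cell-based beta-lactamase reporter (p53 response elements, HCT-116 background). After a 5-hour preincubation, cells received compound for 16 hours at 37 C; substrate development ran 2 hours at room temperature.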

[12] = qHTS assay for small molecule activators of the nuclear factor-kappa B (NF-kB) signaling pathway (AID 651749; active = well fitted activation curve with a large enough effect in the signal ratio; the % refers to the signal ratio; note: series mostly up to about 77 µM; % of control where 0% means no effect); conditions: NF-kB-bla ME-180 cells, beta-lactamase FRET ratio, 16 h; activation: stronger effect = higher value
How it was run: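 Screening used 2,000 ME-180 reporter cells per well exposed to pinned compound (23 nL) or DMSO; after 16 hr at 37C, beta-lactamase expression under NF-kB control was assessed through FRET.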

[13] = qHTS assay for environmental chemicals that activate the Aryl hydrocarbon Receptor (AhR) signaling pathway (AID 651777; active = well fitted curve in the direction sought with a large enough effect; an effect the other way counts as inactive or inconclusive; note: % of control where 0% means no effect; nearly all actives have a fitted effect of over 15% in size); conditions: 1A2-DRE human hepatoma cells, luciferase, 24 h; activation: stronger effect = higher value
How it was run: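 Stable CYP1A2 promoter/DRE-luciferase human hepatoma line treated 24 hr; One-Glo luminescence, 30 min RT.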

[14] = biological target: Peroxisome proliferator-activated receptor alpha (Homo sapiens) (UniProt Q07869); assay: qHTS assay for small molecule agonists of the peroxisome proliferator-activated receptor alpha (PPARalpha) signaling pathway (AID 651778; active = well fitted curve in the direction sought with a large enough effect; an effect the other way counts as inactive or inconclusive; note: % of control where 0% means no effect); conditions: PathHunter PPARalpha complementation, chemiluminescence, 6 h; max response: stronger effect = higher value
Chain of Peroxisome proliferator-activated receptor alpha (Homo sapiens) (Q07869 whole entry, looked up): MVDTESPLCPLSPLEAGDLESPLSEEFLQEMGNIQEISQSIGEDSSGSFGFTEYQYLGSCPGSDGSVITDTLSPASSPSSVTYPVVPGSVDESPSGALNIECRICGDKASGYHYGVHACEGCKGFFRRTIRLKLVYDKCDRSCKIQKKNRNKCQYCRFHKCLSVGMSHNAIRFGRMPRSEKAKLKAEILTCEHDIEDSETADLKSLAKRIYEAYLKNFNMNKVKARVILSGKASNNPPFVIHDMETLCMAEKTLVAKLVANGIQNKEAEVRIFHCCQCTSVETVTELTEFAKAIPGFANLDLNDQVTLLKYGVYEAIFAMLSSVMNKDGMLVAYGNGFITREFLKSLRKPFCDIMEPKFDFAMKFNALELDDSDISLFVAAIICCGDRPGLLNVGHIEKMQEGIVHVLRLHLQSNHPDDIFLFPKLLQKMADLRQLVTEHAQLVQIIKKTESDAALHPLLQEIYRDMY
How it was run: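 Cells plated at 2,000/well and held overnight at 37 C, 5% CO2, then compound added by pin tool for 6 hr; after PathHunter detection reagent and 60 min at room temperature, chemiluminescence from enzyme complementation was read.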

[15] = qHTS assay for small molecule agonists of the antioxidant response element (ARE) signaling pathway measured by Nrf2-dependant transcriptional activity (AID 720636; active = well fitted curve in the direction sought with a large enough effect in the repeat runs; an effect the other way counts as inactive or inconclusive;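 note: HepG2 cells with an ARE-driven luciferase reporter; % of control where 0% means no effect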)
How it was run: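 Reporter gene assay, HepG2 ARE-luc: 16 hr compound, 37 C, 5% CO2; read-out luciferase luminescence.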

[16] = qHTS assay for small molecule agonists of the antioxidant response element (ARE) signaling pathway measured by Nrf2-dependant transcriptional activity - cell viability counter screen (AID 720653; active = well fitted curve in the direction sought with a large enough effect in the repeat runs; an effect the other way counts as inactive or inconclusive; note: % is set by controls: 0 for no effect and ±100 for the full control effect); conditions: ARE-bla HepG2 viability, CellTiter-Glo ATP luminescence, 16 h; max response: stronger effect = lower value
How it was run: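 ARE-bla HepG2 cells (2,000/well) rested 5 hrs at 37C/5% CO2, then exposed to compounds in DMSO for 16 hrs. Viability was read in the same wells as intracellular ATP by luminescence, 30 min at room temperature after reagent addition.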

[17] = qHTS assay for cell viability of HEK293 cells (AID 743288; active = well fitted curve in the direction sought with a large enough effect; an effect the other way counts as inactive or inconclusive; note: % is set by controls: 0 for no effect and ±100 for the full control effect; nearly all actives have a fitted effect of over 50% in size); conditions: ATP luminescence (CellTiter-Glo), 18 h; max response: stronger effect = lower value
How it was run: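 Parental HEK293 cells, 2,000 per well, preincubated at least 5 h at 37 C, then exposed to compounds in DMSO for 18 h at 37 C. Viability by CellTiter-Glo ATP luminescence after 30 min at room temperature.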

[18] = biological target: Nuclear receptor subfamily 1 group I member 2 (Rattus norvegicus) (UniProt Q9R1A7); assay: qHTS assay for small molecule activators of the rat pregnane X receptor (rPXR) signaling pathway (AID 651751; call rule not given here; note: 0% is about no effect); conditions: rPXR reporter cells, luciferase (One-Glo), 24 h
Chain of Nuclear receptor subfamily 1 group I member 2 (Rattus norvegicus) (Q9R1A7 whole entry, looked up): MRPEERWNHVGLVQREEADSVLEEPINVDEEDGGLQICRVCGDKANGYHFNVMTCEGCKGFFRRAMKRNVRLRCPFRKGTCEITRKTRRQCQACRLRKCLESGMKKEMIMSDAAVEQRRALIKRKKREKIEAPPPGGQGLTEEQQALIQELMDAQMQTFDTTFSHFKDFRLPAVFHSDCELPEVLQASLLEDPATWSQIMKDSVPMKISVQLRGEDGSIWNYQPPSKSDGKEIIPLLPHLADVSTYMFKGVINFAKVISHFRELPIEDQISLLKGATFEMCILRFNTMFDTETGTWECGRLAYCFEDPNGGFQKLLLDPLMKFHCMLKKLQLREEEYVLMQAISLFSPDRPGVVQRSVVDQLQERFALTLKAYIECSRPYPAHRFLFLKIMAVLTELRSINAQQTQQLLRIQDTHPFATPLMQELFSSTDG

[19] = biological target: Estrogen receptor (Homo sapiens) (UniProt P03372); assay: qHTS assay for small molecule agonists of estrogen receptor alpha signaling (AID 588514);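 note: 0% = vehicle only and 100% = reference agonist; nearly all actives have a fitted effect of over 70% in size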
How it was run: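 Cells were plated at 5000/well, incubated 4 hrs at 37 C, dosed with compound titration series, incubated 18 hrs at 37 C, loaded with CCF4 dye for 2 hrs at RT, then fluorescence was read.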

[20] = qHTS assay for cell viability of the p53RE-bla HCT-116 cell line (AID 743292; active = well fitted curve in the direction sought with a large enough effect; an effect the other way counts as inactive or inconclusive; note: % is set by controls: 0 for no effect and ±100 for the full control effect; nearly all actives have a fitted effect of over 55% in size)
How it was run: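 Readout: CellTiter-Glo luminescence after 30 min RT. Treatment: compounds in DMSO, 16 h, 37 C. Cells: CellSensor p53RE-bla HCT-116, 4,000/well, preincubated 5 h.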

CNC(=O)O/N=C(\SC)C(=O)N(C)C
-5.53%: max response [9]
-12.6%: max response [6]
inactive: Potency [1] | outcome [2] | Potency [3] | Potency [4] | outcome [5] | Potency [7] | Potency [8] | max response [10] -20.9% | activation [11] 2.97% | activation [12] -1.34% | activation [13] -0.668% | max response [14] 0.554% | Potency [15] | max response [16] -17.7% | max response [17] -24.8% | max response [18] -0.972%

CCNP(=S)(OC)O/C(C)=C/C(=O)OC(C)C (stereo not drawn)
-11.8%: max response [9]
inactive: Potency [1] | Potency [19] | Potency [3] | Potency [4] | outcome [5] | Potency [7] | Potency [8] | max response [10] 3.14% | activation [11] -1.45% | activation [12] 0.112% | max response [14] -0.524% | Potency [15] | max response [16] -7.95% | max response [17] -5.26% | Potency [20]
-7.51%: max response [6]

C=C(C)CN(CC)c1c([N+](=O)[O-])cc(C(F)(F)F)cc1[N+](=O)[O-]
inactive: Potency [1] | Potency [19] | Potency [3] | Potency [4] | outcome [5] | Potency [7] | Potency [8] | max response [10] 1.05% | activation [11] 0.904% | activation [12] -4.66% | activation [13] 1.28% | max response [14] 0.658% | Potency [15] | max response [16] 5.45% | max response [17] -3.14% | Potency [20]
-6.07%: max response [9]
3.32%: max response [6]

CCSC(C)CC1CC(=O)C(/C(CC)=N/OC/C=C/Cl)=C(O)C1 (stereo not drawn)
-6.58%: max response [9]
inactive: Potency [1] | outcome [2] | Potency [3] | Potency [4] | outcome [5] | Potency [8] | max response [10] 0.139% | activation [11] -5.66% | activation [12] 0.614% | activation [13] -2.18% | max response [14] 0.0996% | Potency [15] | max response [16] -19.5% | max response [17] -16.3%

Clc1ccccc1-c1nnc(-c2ccccc2Cl)nn1
-1.99%: max response [6]
inactive: Potency [1] | Potency [19] | Potency [3] | Potency [4] | outcome [5] | Potency [7] | Potency [8] | max response [10] -5.51% | activation [13] 9.84% | max response [14] -0.0144% | max response [16] -3% | max response [17] -8.84% | Potency [20]
-19.7%: max response [9]

CNC(=O)/C=C(\C)OP(=O)(OC)OC
inactive: Potency [1] | outcome [2] | Potency [3] | Potency [4] | outcome [5] | Potency [7] | Potency [8] | max response [10] -15.9% | activation [13] 7.36% | max response [14] -1.97% | max response [16] -10% | max response [17] -10.5% | Potency [20] | max response [18] 0.645%
-13.8%: max response [6]
-16.8%: max response [9]

CS(=O)(=O)c1cc(C(F)(F)F)ccc1C(=O)c1cnoc1C1CC1
inactive: Potency [1] | Potency [19] | outcome [2] | Potency [4] | outcome [5] | Potency [8] | max response [10] -4.05% | activation [11] -1.28% | activation [12] 0.439% | activation [13] -0.804% | max response [14] -3.75% | Potency [15] | max response [16] -9.62% | max response [17] -14.1% | Potency [20] | max response [18] -4.39%
-9.9%: max response [9]

OC(Cn1cncn1)(c1ccc(F)cc1)c1ccccc1F (stereo not drawn)
inactive: Potency [1] | Potency [19] | outcome [2] | Potency [3] | Potency [4] | outcome [5] | Potency [7] | Potency [8] | max response [10] -2.11% | activation [11] 0.874% | activation [12] 0.295% | activation [13] -1.4% | max response [14] -2.15% | Potency [15] | max response [16] -4.37% | max response [17] -3.84% | Potency [20]
-19.4%: max response [9]
-7.56%: max response [6]

CCSCc1ccccc1OC(=O)NC
-16.4%: max response [6]
inactive: Potency [1] | outcome [2] | Potency [3] | Potency [4] | outcome [5] | Potency [7] | Potency [8] | max response [10] -13% | activation [11] 3.49% | activation [13] 0.553% | max response [14] -0.372% | Potency [15] | max response [16] -3.42% | Potency [20] | max response [18] 0.0425%
-7.11%: max response [9]

CCOP(=O)(OCC)SCCSCC
active: Potency [7] 44.7 µM
-10.7%: max response [6]
-5.85%: max response [9]
inactive: Potency [1] | Potency [19] | Potency [3] | Potency [4] | Potency [8] | max response [10] 3.44% | activation [11] 1.72% | activation [12] 0.345% | activation [13] 1.43% | max response [14] -1.58% | max response [16] 12.9% | max response [17] -2.44% | Potency [20] | max response [18] 3.51%

CCOP(=S)(NC(C)C)Oc1ccccc1C(=O)OC(C)C (stereo not drawn)
inactive: Potency [1] | outcome [2] | Potency [3] | Potency [4] | outcome [5] | Potency [8] | max response [10] -31.4% | activation [11] 2.9% | activation [13] 4.48% | max response [14] -0.429% | Potency [15] | max response [16] -14.9% | max response [17] -18.9%
-9.07%: max response [9]
